The panel holds about 79,000 compounds, 15% with a hit somewhere; the sample as a whole holds those more often. The source made the active and inactive calls. No stated cut-off is given here; in the data, active means growth inhibition above about 70%; inactive means the rest.
Columns and labels:
[1] = NCI Yeast Anticancer Drug Screen. Data for the rad52 strain (AID 147);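 further: 0% = growth of vehicle-treated control cultures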; conditions: S. cerevisiae rad52 mutant growth inhibition, stronger effect = higher value
In short: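 Here a repair-compromised yeast strain receives each compound; its growth is then quantified and normalised to vehicle-only controls.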

[2] = NCI Yeast Anticancer Drug Screen. Data for the rad50EPP+ strain (AID 151);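 further: 0% = growth of vehicle-treated control cultures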; conditions: S. cerevisiae rad50 mutant strain, stronger effect = higher value
In short: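 Read-out is yeast growth inhibition relative to vehicle; cells used were the rad50EPP+ strain.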

[3] = NCI Yeast Anticancer Drug Screen. Data for the mgt1 strain (AID 153); conditions: S. cerevisiae mgt1 mutant growth inhibition, stronger effect = higher value
In short: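 Measured: inhibition of mgt1 yeast growth by compound, normalized to vehicle-treated cultures.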

[4] = NCI Yeast Anticancer Drug Screen. Data for the rad50 strain (AID 155);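 further: 0% = growth of vehicle-only cultures of the same strain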; conditions: S. cerevisiae rad50 strain growth inhibition, stronger effect = higher value
In short: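 Cells are treated with compound, grown, and their growth is then scored against vehicle-only cultures of the same repair-deficient yeast strain.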

[5] = NCI Yeast Anticancer Drug Screen. Data for the mec2-1 strain (AID 157); conditions: S. cerevisiae mec2-1 strain, stronger effect = higher value
In short: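 Using mec2-1 yeast: add compound, measure growth, express inhibition versus vehicle-treated cultures.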

[6] = NCI Yeast Anticancer Drug Screen. Data for the rad14 strain (AID 159);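 further: 0% = growth of vehicle-treated control cultures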; conditions: S. cerevisiae rad14 strain growth inhibition, stronger effect = higher value
In short: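 Readout: yeast growth inhibition, referenced to vehicle-only cultures. Strain bears a defined alteration in DNA damage repair.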

[7] = NCI Yeast Anticancer Drug Screen. Data for the sgs1 mgt1 strain (AID 161);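 further: 0% = growth of cultures given vehicle only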; conditions: S. cerevisiae sgs1 mgt1 strain, stronger effect = higher value
In short: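 Yeast cells carrying a defined DNA-repair defect were exposed to test compounds. Growth inhibition was measured relative to vehicle-treated controls.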

[8] = NCI Yeast Anticancer Drug Screen. Data for the CLN2oe strain (AID 163);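 further: 0% = growth of vehicle-only control cultures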; conditions: S. cerevisiae CLN2oe strain, stronger effect = higher value
In short: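 Whole-cell yeast growth assay. A strain engineered for altered cell-cycle control received compound, and inhibition relative to vehicle-treated cultures was recorded.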

[9] = NCI Yeast Anticancer Drug Screen. Data for the cln2 rad14 strain (AID 165);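 further: 0% = growth equal to vehicle treated cultures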; conditions: S. cerevisiae cln2 rad14 strain, stronger effect = higher value
In short: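 Yeast strain cln2 rad14, bearing defects in cell cycle control and DNA repair, serves as the test system; values reflect growth inhibition compared with vehicle.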

[10] = NCI Yeast Anticancer Drug Screen. Data for the bub3 strain (AID 167); conditions: S. cerevisiae bub3 mutant strain, stronger effect = higher value
In short: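 Part of a panel of yeast mutants defective in DNA damage repair or cell cycle regulation. Each strain is grown with compound, and inhibition is calculated relative to solvent-treated cultures.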

[11] = NCI Yeast Anticancer Drug Screen. Data for the wt2 strain (AID 169);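 further: 0% = growth of vehicle-treated yeast cultures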; conditions: S. cerevisiae wt2 strain growth inhibition, stronger effect = higher value
In short: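 Treated yeast vs. vehicle-treated yeast: growth inhibition determined.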

[12] = NCI Yeast Anticancer Drug Screen. Data for the mlh1 strain (AID 171);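 further: 0% = growth of vehicle-treated control cultures of the same strain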; conditions: S. cerevisiae mlh1 strain growth inhibition, stronger effect = higher value
In short: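 A yeast strain with a defined genetic lesion serves as the test organism. Cultures receive compound or vehicle, and growth is measured.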

[13] = NCI Yeast Anticancer Drug Screen. Data for the sgs1 strain (AID 173);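 further: 0% = growth of vehicle-only control cultures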; conditions: S. cerevisiae sgs1 mutant, stronger effect = higher value
In short: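 A genetically defined yeast mutant is incubated with the test compound, and its growth is compared to that of the same strain given vehicle.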

[14] = NCI Yeast Anticancer Drug Screen. Data for the mlh1 rad18 strain (AID 175); conditions: S. cerevisiae mlh1 rad18 strain growth inhibition, stronger effect = higher value
In short: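 Steps: expose repair-defective yeast to compound; measure growth; express inhibition against vehicle-treated controls.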

[15] = NCI Yeast Anticancer Drug Screen. Data for the rad18 strain (AID 177); conditions: S. cerevisiae rad18 mutant growth inhibition, stronger effect = higher value
In short: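 Measured value is growth inhibition of a yeast strain bearing a DNA repair alteration, referenced to vehicle-treated cells.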

[16] = at 5.0 µM (retest, dose inferred, filed as 0.5)
[17] = at 50.0 µM (retest, dose inferred, filed as 5.0)

Measured: growth inhibition

Fc1ccc(Nc2ccc3ccccc3c2)cc1
inactive: [1]; at 1.2 µM -1% | [1]; at 3.7 µM -2% | [1]; at 11.0 µM -3% | [1]; at 33.0 µM 17% | [2]; at 1.2 µM -3% | [2]; at 3.7 µM -3% | [2]; at 11.0 µM -1% | [2]; at 33.0 µM 4% | [2]; at 100.0 µM 7% | [3]; at 1.2 µM -2% | [3]; at 3.7 µM -1% | [3]; at 11.0 µM -2% | [3]; at 33.0 µM 54% | [4]; at 1.2 µM -6% | [4]; at 3.7 µM -48% | [4]; [16] -1% | [4]; at 11.0 µM 8% | [4]; at 33.0 µM 4% | [4]; [17] 64% | [5]; at 1.2 µM -1% | [5]; at 3.7 µM 0% | [5]; [16] -2% | [5]; at 11.0 µM -3% | [5]; at 33.0 µM 25% | [6]; at 1.2 µM -1% | [6]; at 3.7 µM 2% | [6]; at 11.0 µM 2% | [6]; at 33.0 µM 55% | [7]; [16] -4% | [8]; at 1.2 µM 2% | [8]; at 3.7 µM -2% | [8]; at 11.0 µM -1% | [8]; at 33.0 µM -11% | [8]; at 100.0 µM 44% | [9]; [16] -3% | [9]; [17] 67% | [10]; at 1.2 µM 0% | [10]; at 3.7 µM -7% | [10]; [16] 0% | [10]; at 11.0 µM -6% | [10]; at 33.0 µM -9% | [10]; [17] 12% | [11]; at 1.2 µM -1% | [11]; at 3.7 µM 8% | [11]; at 11.0 µM -1% | [11]; at 33.0 µM 44% | [12]; at 1.2 µM 0% | [12]; at 3.7 µM 0% | [12]; at 11.0 µM -2% | [12]; at 33.0 µM 44% | [13]; at 1.2 µM -2% | [13]; at 3.7 µM 0% | [13]; at 11.0 µM 2% | [13]; at 33.0 µM 63% | [14]; [16] -3% | [14]; [17] 69% | [15]; at 1.2 µM 0% | [15]; at 3.7 µM 1% | [15]; at 11.0 µM 0% | [15]; at 33.0 µM -1%
active: [1]; at 100.0 µM 78% | [3]; at 100.0 µM 94% | [4]; at 50.0 µM 91% | [4]; at 100.0 µM 89% | [5]; [17] 84% | [5]; at 50.0 µM 90.2% | [5]; at 100.0 µM 93% | [6]; at 100.0 µM 97% | [7]; [17] 86% | [7]; at 50.0 µM 91.2% | [9]; at 50.0 µM 92.1% | [10]; at 50.0 µM 92.8% | [10]; at 100.0 µM 88% | [11]; at 100.0 µM 91% | [12]; at 100.0 µM 90% | [13]; at 100.0 µM 95% | [14]; at 50.0 µM 93.5% | [15]; at 100.0 µM 91%

— PubChem BioAssay (NCI)
